Measured values taken from PubChem BioAssay AID1053144 (Broad Institute, 2014).
Hit rate of the full screen: of about 3,400 compounds, about 160 (4.7%) were called active.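 Rule for the calls: active = fitted curve reaches 30% activation at a concentration no higher than the top valid tested dose, luminescence rising; inconclusive = no clear call, values can overlap the other calls; inactive = signal moving opposite to the expected increase, plus the rest.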 A selection follows. Measured potencies and affinities stand elsewhere.

Assay: Wnt/beta-catenin signaling activators, dose response, cell-based, iPS-derived NPC, luciferase, Wnt3a, cherry-pick (AID 1053144);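 note: Wnt3a stimulus is conditioned medium from Wnt3a-transfected mouse L cells at 5% in well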
Conditions: NPC TCF/LEF luciferase reporter, Wnt3a EC25, 24 h; series mostly up to 26 µM

activation, inactive:
Cc1ccc(C(=O)NC2=NCCS2)cc1
COc1cccc(C(=O)NC2=NCCS2)c1
Cc1cnc(C(=O)Nc2nnc(C(C)C)s2)cn1
CCOC(=O)C1(NC(=O)C2(NC(=O)CN3C(=O)c4ccccc4C3=O)CCCC2)CCCC1
O=c1c2ccccc2c(=O)n(-c2ccccc2)n1-c1ccccc1
Cc1cccc(/C(N)=N/OC(=O)c2cccs2)c1
Cc1cccc(/C(N)=N/OC(=O)c2ccncc2)c1
CC(Sc1nncn1C)C(=O)Nc1ccc(N2CCCCC2)cc1 (stereo not given)
O=C1c2ccccc2C(Nc2ccccc2)N1c1ccc(Cl)cn1 (stereo not given)
COc1n[nH]c(C(=O)Nc2nc3ccccc3s2)c1[N+](=O)[O-]
CN(C)S(=O)(=O)c1ccc(C(=O)NCCOc2ccccc2)cc1
Cc1ccc(C(=O)CC(SCC(=O)O)c2ccc([N+](=O)[O-])cc2)cc1 (stereo not given)
Cc1cc(C(=O)COC(=O)c2ccc(N)c([N+](=O)[O-])c2)c(C)n1Cc1ccc2c(c1)OCO2
Cc1ccc2nc(NC(=O)c3ccc(Cl)s3)sc2c1
Nc1nc(Nc2ccccc2)sc1C(=O)c1ccccc1
Brc1ccc(-c2cn3ccccc3n2)cc1
O=C(Nc1ccc(Cl)cc1)c1ccc(-c2ccccn2)s1
O=C(NCc1ccccn1)Nc1cccc(Cl)c1
CN(C)c1ccc(N=Nc2cccc(F)c2)cc1
C(=N\NCc1ccccc1)/c1ccc2ncccc2c1
CC(C)(CNC(=O)c1cccc(S(=O)(=O)N2CCCCC2)c1)N1CCOCC1
Cc1ccc(CNC(=O)COC(=O)C2CCN(S(=O)(=O)c3cccs3)CC2)cc1
O=C(N=Nc1c(O)[nH]c2ccccc12)c1ccc2c(c1)OCO2
Oc1[nH]c2ccccc2c1N=Nc1ccccc1
CCCCCn1c(CN2CCN(C(=O)c3ccco3)CC2)nc2c1c(=O)n(C)c(=O)n2C
Cc1nnc(SCC(=O)c2ccc(Cl)cc2)n(N)c1=O
O=C(CSc1nnc2ccccn12)c1ccc(Cl)cc1
CCCCN(CC)C(=O)c1cc2cc3ccc(OC)cc3nc2o1
Cc1ccc2nc(-c3ccc(NC(=O)COCC(=O)O)cc3)sc2c1
Cc1ccc2nc(-c3ccc(NC(=O)CSc4nc(N)cc(=O)[nH]4)cc3)sc2c1
Cc1cc(C)cc(N(CC(=O)Nc2ccc(-c3nc4ccc(C)cc4s3)cc2)S(C)(=O)=O)c1
Cc1ccc(C2(C)NC(=O)N(CC(=O)Nc3ccc(-c4nc5ccc(C)cc5s4)cc3)C2=O)cc1 (stereo not given)
CC1=CCC(C(=O)O)C(C(=O)Nc2ccc(-c3nc4ccc(C)cc4s3)cc2)C1 (stereo not given)
Cc1ccc2nc(-c3ccc(NS(=O)(=O)c4ccc(F)c(F)c4)cc3)sc2c1
Cc1ccc(C)c(-n2ccnc2SCC(=O)Nc2cccc(S(=O)(=O)NC3=NCCC3)c2)c1
CCC(=O)Nc1c(C(=O)Nc2ccc3c(c2)OCCO3)oc2ccccc12
N=c1cc(C2(O)CCCCC2)n2c(nc3ccccc32)s1
Cc1ccnc(NC(=O)C2CC(=O)N(c3ccc4c(c3)OCCO4)C2)c1 (stereo not given)
c1ccc(-c2nnc(-c3ccccn3)nn2)nc1
CCC(=O)Nc1cc(C(=O)OCC(=O)c2ccccc2)ccc1C
COC(=O)[C@H](CCSC)NC(=O)c1cccnc1SC
O=C(CCN1C(=O)C2CCCCC2C1=O)Nc1nc2c(F)cc(F)cc2s1 (stereo not given)
CN(c1ccc(C(=O)NCCSC(C)(C)C)cc1)S(=O)(=O)c1ccccc1
Cc1ccc(C)c(OCc2nc3ccccc3[nH]2)c1
COc1ccc(NC(=O)N2CCCc3ccccc32)cc1
COc1cccc(NC(=O)n2ncc3c(C)cccc32)c1
O=C(Cc1noc2ccccc12)Nc1ccccn1
Cc1nc(C(C)NC(=O)CCc2nnc(CCCc3ccccc3)o2)c(C)s1 (stereo not given)
c1ccc2nc(SCc3cn4ccccc4n3)cnc2c1
CC(=O)Nc1ccc2oc(-c3ccccc3)nc2c1
CC(=O)Nc1ccc(-c2nc3ccccc3o2)cc1
O=C(N/N=C/c1ccc(F)cc1)c1ccccc1
COc1ccc(C(=O)Cc2ccc3c(c2)OCO3)c(O)c1
Cc1ccc(NC(=O)COc2ccc3c(c2)OCO3)c(Cl)c1
Cc1ccc(/C=N/NC(=O)c2cccs2)cc1[N+](=O)[O-]
COc1ccc(/C=N/Nc2ccc([N+](=O)[O-])cc2)cc1O
Cc1c(C(=O)OCC(=O)NCC2CCCO2)cccc1[N+](=O)[O-] (stereo not given)
Cc1cc(-c2nnc(-c3cccc(Cl)c3)o2)no1
COc1ccc(/C=C/C(=O)c2ccccc2)c(OC)c1
O=C(/C=C/c1ccc(O)cc1)c1ccccc1
O=S(=O)(c1ccccc1)n1ccc(-c2cnc(-c3ccccc3)s2)n1
CC(C)c1cc(C(=O)NCCc2ccccc2)no1
COc1ccc(NC(=O)c2cc(-c3ccco3)on2)cc1
O=C(Nc1ccc(F)c(Cl)c1)c1cc(-c2ccco2)on1
O=C(Nc1cccnc1Cl)c1cc(-c2ccco2)on1
Cc1ccc(NC(=O)/C=C/c2ccc3c(c2)OCO3)nc1
COc1ccc(CNC(=O)Nc2cccc(C)c2)cc1
Cc1ccc(SCC(=O)NC(=O)NCCC(C)C)c(C)c1
Cc1ccc(OCC(=O)Nc2ccc(Cl)cc2)c([N+](=O)[O-])n1
Cc1ccc(C(=O)CCC2CCCCC2=O)cc1 (stereo not given)
CCC(=O)Nc1cccc(-c2nc3ccc(C)cc3o2)c1
Cc1ccc2nc(-c3cccc(NC(=O)c4ccc5c(c4)OCCO5)c3)oc2c1
O=[N+]([O-])c1ccccc1N/N=C1\CCc2ccccc21
O=C(NCc1nnc(SCC(=O)N2CCCc3ccccc32)o1)c1c(F)cccc1Cl
COc1ccc(N=Cc2c(O)[nH]c3ccccc23)cc1
